Screens (PubChem)
This is a sample that favours compounds with a hit; in the whole collection about 12% have one here.
L3MBTL1 inh: blocks human L3MBTL1. Q9Y468. AlphaScreen L3MBTL1–H3K9me1 peptide binding. Potency, µM (series often up to 57.1 µM), inactives show at the top dose activity, negative = inhibition, actives largely listed as inhibitors. 230,000 tested, 0.66% active. AID 485360; further: on the % scale 0 is the no-effect control and ±100 the full control effect; nearly all actives have a fitted effect of over 60% in size
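L3MBTL1 (50 nM) pre-complexed 30 min with biotinylated H3(1-15)K9me1 peptide (75 nM), then compounds added for 30 min at room temperature; AlphaScreen streptavidin donor/nickel chelate acceptor beads (10 ug/mL final) read after 30 min dark incubation.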
G9a inh: G9a (human) methyltransferase inhibition; Q96KQ7; G9a H3K9 monomethylation, AlphaScreen, 2 h; Potency, µM (doses to about 102 µM), inactives show top-dose activity, negative = inhibition, most hits filed as inhibitors; 350,000 tested, 8.8% active; AID 504332; further: on the % scale 0 is the no-effect control and ±100 the full control effect; nearly all actives have a fitted effect of over 75% in size
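G9a (20 nM) was preincubated 15 min with compound, then reacted 2 h at room temperature with 500 nM biotin-H3K9 peptide and 20 µM SAM. Monomethyl-H3K9 detected by AlphaScreen using anti-H3K9me1 antibody.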
JMJD2A Tudor inh: inhibitors of human JMJD2A Tudor domain. O75164. AlphaScreen JMJD2A-Tudor / H3K4me3 peptide binding. Potency, µM (doses to about 114 µM), for the others: at the top dose activity change, negative = inhibition, hits mostly inhibitors. 390,000 tested, 4.4% active. AID 504339; further: on the % scale 0 is the no-effect control and ±100 the full control effect; nearly all actives have a fitted effect of over 50% in size
Sfp inh: inhibitors of Bacillus subtilis Sfp phosphopantetheinyl transferase; Q9F4F7; Biochemical Sfp PPTase activity, qHTS; Potency, µM, for the others: largest response in the series, negative = inhibition, most hits filed as inhibitors; 310,000 tested, 3.5% active; AID 1490;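 further: the enzyme is Sfp with the accession as filed and its product quenches rhodamine fluorescence; 0% = enzyme reaction without inhibitor and -100% = no enzyme wells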
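Step 1, compound plus 15 nM Sfp-PPTase, 15 min, room temperature. Step 2, add rhodamine-CoA (5 uM) and BHQ-2-YbbR (12.5 uM). Step 3, read 525/598 nm fluorescence at 0 and 30 min.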
HP1b chromo inh: inhibitors of HP1-beta chromodomain binding to methylated histone tails; P83916; AlphaScreen HP1-beta / biotin-H3K9me3 peptide binding; Potency, µM (titrated, usually from 114 µM), for the others: at the top dose activity change, negative = inhibition, actives largely listed as inhibitors; 390,000 tested, 0.56% active; AID 540317; further: nearly all actives have a fitted effect of over 70% in size
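AlphaScreen: HP1-beta (50 nM) preformed 30 min with biotin-H3(1-18)K9me3 peptide (50 nM) in PBS pH 7.4, 0.01% Tween-20. Compound added for 30 min at RT, then streptavidin donor/nickel chelate acceptor beads (10 ug/mL) for 30 min.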
BAZ2B block: BAZ2B (human) inhibition; Q9UIF8; AlphaScreen BAZ2B-H3K14Ac peptide displacement; Potency, µM (doses to about 114 µM), inactives show top-dose activity change, negative = inhibition, usual class: inhibitors; 360,000 tested, 4.4% active; AID 504333; further: on the % scale 0 is the no-effect control and ±100 the full control effect; nearly all actives have a fitted effect of over 60% in size
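Compounds, titrated to a top concentration of 110 uM, were incubated 30 min at room temperature with preformed BAZ2B/acetyl-K14 H3 peptide complex (50 nM each). Proximity signal was measured by AlphaScreen after 20 min with beads.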
* = called active by the depositor; [ ] = dose if it differs, or a comment. The call rests on the fitted dose curve; in most records, active means well fitted curve in the direction sought with a large enough effect; inconclusive means small, poorly fitted or top-dose-only effect, or another doubt; inactive means no such curve, though single readings can be large; an effect the other way counts as inactive or inconclusive. Potency means the concentration at half of the fitted maximal effect.

For CCN1CCc2c(sc(NC(=O)c3ccc(C(=O)c4ccccc4)cc3)c2C(N)=O)C1 the results were G9a inh 71µM*, JMJD2A Tudor inh inconclusive, Sfp inh -21%, HP1b chromo inh 8% and BAZ2B block 40µM*.
For Cc1cc2nc(-c3ccccn3)c(-c3ccccn3)nc2cc1C the results were G9a inh 3%, Sfp inh -30% and BAZ2B block -8%.
COc1ccc(OCC#CCNC(C)(C)C)cc1 was read as G9a inh 7.9µM*, JMJD2A Tudor inh 40µM*, Sfp inh inconclusive, HP1b chromo inh inconclusive and BAZ2B block 56µM*.
Screening CCc1ccc(-c2cn3c(n2)sc2cc(C(=O)NCCc4ccc(OC)cc4OC)ccc23)cc1 returned G9a inh 3%[59 µM], JMJD2A Tudor inh -1%, HP1b chromo inh 39% and BAZ2B block -3%.
Screening COc1cc(/C=C2\SC(=O)NC2=O)ccc1Oc1ccc([N+](=O)[O-])cn1 returned L3MBTL1 inh -3%, G9a inh -3%[12.7 µM], JMJD2A Tudor inh -26%, Sfp inh 79µM*, HP1b chromo inh -15% and BAZ2B block -38%.
`Cc1cccn2c(=O)c(/C=C(\C#N)c3nc4ccccc4s3)c(Oc3ccc(Br)cc3)nc12` gave G9a inh inconclusive, JMJD2A Tudor inh -15%, HP1b chromo inh 49% and BAZ2B block 2%.
Screening Cc1cc(O)c(C(=O)/C=C/c2cccc([N+](=O)[O-])c2)c(=O)o1 returned L3MBTL1 inh -7%, G9a inh 13µM*, JMJD2A Tudor inh inconclusive, Sfp inh 6%, HP1b chromo inh -1% and BAZ2B block inconclusive.
`COc1ccc(OC)c(C(c2nnnn2CCc2ccccc2)N2CCN(c3ccccc3)CC2)c1` (centres undefined) gave L3MBTL1 inh -16%, G9a inh -11%, JMJD2A Tudor inh -35%, Sfp inh 10%, HP1b chromo inh -18% and BAZ2B block -38%.
`CN(C)S(=O)(=O)c1cccc(C(=O)Nc2n[nH]c(C(F)(F)F)n2)c1` gave G9a inh 11%, JMJD2A Tudor inh 7.1µM*, Sfp inh 11%, HP1b chromo inh 9%[57 µM] and BAZ2B block -17%.
For Cc1ccc(N(C(=O)CS(=O)CC(=O)Nc2ccc(F)cc2)C(C)C(=O)NC(C)(C)C)cc1 (centres undefined) the results were G9a inh 71µM*, JMJD2A Tudor inh 2%, Sfp inh 1%, HP1b chromo inh 15% and BAZ2B block 0%.
COc1ccc(C(CC(=O)N2CCOCC2)c2c(OC)cc(OC)c3ccc(=O)oc23)cc1 (centres undefined) was read as G9a inh -5%[12.7 µM], JMJD2A Tudor inh -3%, Sfp inh -7%, HP1b chromo inh 18% and BAZ2B block -6%.
For COc1ccccc1NC(=O)C(OC(=O)CNC(=O)c1ccccc1)c1ccccc1 (centres undefined) the results were JMJD2A Tudor inh -19%.
Cc1ccc(-n2nnnc2CNC(=O)C(C)(C)C)cc1C was read as G9a inh 6%[59 µM], JMJD2A Tudor inh 0%, HP1b chromo inh 24%[57 µM] and BAZ2B block 4%.
CCOC(=O)C1CCN(c2cc3c(cc2NC(=O)c2ccc(F)cc2)n(C)c(=O)n3C)CC1 was read as G9a inh 10%[0.0925 µM], JMJD2A Tudor inh -29%, Sfp inh -1%, HP1b chromo inh 36% and BAZ2B block inconclusive.
For C/C(=N\OC(=O)c1c(-c2ccccc2Cl)noc1C)c1ccncc1 the results were L3MBTL1 inh 9%, JMJD2A Tudor inh -10%, Sfp inh 5µM*, HP1b chromo inh 1% and BAZ2B block -15%.
C=CCn1c(SCC(=O)Nc2ccc(N(C)C)cc2)nnc1-c1cccc(C)c1 was read as L3MBTL1 inh -20%, G9a inh 7.9µM*, JMJD2A Tudor inh 50µM*, Sfp inh 3%, HP1b chromo inh -58% and BAZ2B block 45µM*.
`CCC(=O)OCc1cnc(C)c2oc(=O)c(C(=O)Nc3ccccc3C(F)(F)F)cc12` gave G9a inh 12%[12.7 µM], JMJD2A Tudor inh -4%, HP1b chromo inh 18% and BAZ2B block -5%.
